This is part of a sample that, as a whole, favours compounds with a hit. Of some 79,000 tested, about 15% had one in any assay. A number with no mark means an inactive call. The source made the active and inactive calls. Cut-off read from the data, not from the text of the source: active = growth inhibition above about 70%; inactive = the rest.
Key:
[1] = NCI Yeast Anticancer Drug Screen. Data for the rad50 strain (AID 155);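 note: 0% = growth of vehicle-only cultures of the same strain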; details: S. cerevisiae rad50 strain growth inhibition; at 50.0 µM; hits give high values
How it was run: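 Vehicle-treated cultures provide the reference for the growth inhibition reported for compound-exposed, repair-deficient yeast.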

[2] = NCI Yeast Anticancer Drug Screen. Data for the mec2-1 strain (AID 157); details: S. cerevisiae mec2-1 strain, at 50.0 µM, hits give high values
How it was run: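 Using mec2-1 yeast: add compound, measure growth, express inhibition versus vehicle-treated cultures.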

[3] = NCI Yeast Anticancer Drug Screen. Data for the sgs1 mgt1 strain (AID 161);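 note: 0% = growth of cultures given vehicle only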; details: S. cerevisiae sgs1 mgt1 strain, at 50.0 µM, hits give high values
How it was run: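 This yeast growth screen uses a strain with defined DNA-repair lesions; compound-treated growth is compared with vehicle-treated growth.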

[4] = NCI Yeast Anticancer Drug Screen. Data for the cln2 rad14 strain (AID 165);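 note: 0% = growth equal to vehicle treated cultures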; details: S. cerevisiae cln2 rad14 strain, at 50.0 µM, hits give high values
How it was run: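 Yeast strain cln2 rad14, bearing defects in cell cycle control and DNA repair, serves as the test system; values reflect growth inhibition compared with vehicle.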

[5] = NCI Yeast Anticancer Drug Screen. Data for the bub3 strain (AID 167); details: S. cerevisiae bub3 mutant strain, at 50.0 µM, hits give high values
How it was run: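 Mutant yeast screening strain plus compound; vehicle-treated cultures serve as the 0% inhibition reference.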

[6] = NCI Yeast Anticancer Drug Screen. Data for the mlh1 rad18 strain (AID 175); details: S. cerevisiae mlh1 rad18 strain growth inhibition; at 50.0 µM; hits give high values
How it was run: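 Steps: expose repair-defective yeast to compound; measure growth; express inhibition against vehicle-treated controls.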

## CC(=O)Oc1c(C)c2c(O)c3c1C1=C(OCOC1=C(C)C3=O)/C(C)=C\C(C)(O)C(O)C(C)C(O)C1C(=O)OC(C(C)C1O)C(C)(O)/C=C/C=C(C)C(=O)N2 (stereo unspecified)
[1]
  growth inhibition: 16.2%
[2]
  growth inhibition: 3.65%
[3]
  growth inhibition: -10.4%
[4]
  growth inhibition: 8.95%
[5]
  growth inhibition: 9.7%
[6]
  growth inhibition: 5.5%

## CC(=O)NCCN1CCN(C(C)=O)CC1
[1]
  growth inhibition: 10.1%
[2]
  growth inhibition: 10.7%
[3]
  growth inhibition: -8.7%
[4]
  growth inhibition: -37%
[5]
  growth inhibition: -13.8%
[6]
  growth inhibition: -15.2%

## CCCCCCCSC#N
[1]
  growth inhibition: -7.6%
[2]
  growth inhibition: 20.9%
[3]
  growth inhibition: -1.9%
[4]
  growth inhibition: -22.4%
[5]
  growth inhibition: 9.75%
[6]
  growth inhibition: 29.6%

## C[N+](C)(C)C1CC([N+](C)(C)C)C2c3ccccc3C21 (stereo unspecified)
[1]
  growth inhibition: -15.2%
[2]
  growth inhibition: 23.1%
[3]
  growth inhibition: 1.95%
[4]
  growth inhibition: -9.05%
[5]
  growth inhibition: -3.35%
[6]
  growth inhibition: 3.9%

## CC(C)(C)/C=C/N1N=NC(c2ccccc2)(c2ccccc2)C1=O
[1]
  growth inhibition: 32.6%
[2]
  growth inhibition: 19%
[3]
  growth inhibition: 23.1%
[4]
  growth inhibition: -13.2%
[5]
  growth inhibition: 22.1%
[6]
  growth inhibition: 26.7%

## CSc1ccc(NC(=O)c2ccc(C(=O)Nc3ccc(SC)cc3)cc2)cc1
[1]
  growth inhibition: -17.5%
[2]
  growth inhibition: -10.7%
[3]
  growth inhibition: -12.6%
[4]
  growth inhibition: -14.9%
[5]
  growth inhibition: -1.95%
[6]
  growth inhibition: -26.7%

## COc1ccccc1NC(=O)C1=C(C)NC(C)=C(C(=O)Nc2ccccc2OC)C1c1c(Cl)cccc1Cl
[1]
  growth inhibition: 15.6%
[2]
  growth inhibition: 3.75%
[3]
  growth inhibition: -11.8%
[4]
  growth inhibition: -6.05%
[5]
  growth inhibition: 0.2%
[6]
  growth inhibition: 26.6%

## COC1OC(OC)c2cc([N+](=O)[O-])ccc21 (stereo unspecified)
[1]
  growth inhibition: 9.9%
[2]
  growth inhibition: 17.3%
[3]
  growth inhibition: 18.1%
[4]
  growth inhibition: 23.2%
[5]
  growth inhibition: -11.1%
[6]
  growth inhibition: 50.2%

## C[S+](C)c1ccc(Cl)cc1
[1]
  growth inhibition: -1.45%
[2]
  growth inhibition: -6.65%
[3]
  growth inhibition: -21.2%
[4]
  growth inhibition: 17.9%
[5]
  growth inhibition: 11.3%
[6]
  growth inhibition: 8.25%

## N#Cc1nnn(-c2ccccc2)n1
[1]
  growth inhibition: 24.2%
[2]
  growth inhibition: 13.5%
[3]
  growth inhibition: 2.9%
[4]
  growth inhibition: -15.7%
[5]
  growth inhibition: 4%
[6]
  growth inhibition: 22.5%

## CN(C)c1ccc(C(=O)CCCN2CCC(O)(c3ccc(Cl)cc3)CC2)cc1
[1]
  growth inhibition: 37.4%
[2]
  growth inhibition: 14.8%
[3]
  growth inhibition: 36.6%
[4]
  growth inhibition: 6.4%
[5]
  growth inhibition: 18.1%
[6]
  growth inhibition: 21.9%

## O=C(O)c1ccncc1
[1]
  growth inhibition: 12.2%
[2]
  growth inhibition: -9.65%
[3]
  growth inhibition: 8.1%
[4]
  growth inhibition: 46.9%
[5]
  growth inhibition: -2.9%
[6]
  growth inhibition: 17.9%

## CC1CCC/C1=C(/I)C(=O)c1ccccc1 (stereo unspecified)
[1]
  growth inhibition: 2.25%
[2]
  growth inhibition: -6.75%
[3]
  growth inhibition: 24.6%
[4]
  growth inhibition: 7.85%
[5]
  growth inhibition: -2.15%
[6]
  growth inhibition: -59.6%

## CCCC(=O)c1ccc(O)cc1
[1]
  growth inhibition: 4.65%
[2]
  growth inhibition: 3.45%
[3]
  growth inhibition: -6.2%
[4]
  growth inhibition: -12.6%
[5]
  growth inhibition: 4.05%
[6]
  growth inhibition: 0.2%

## COc1ccc(C(O)c2ccccn2)cc1 (stereo unspecified)
[1]
  growth inhibition: -13.1%
[2]
  growth inhibition: -35.9%
[3]
  growth inhibition: -24%
[4]
  growth inhibition: -34.8%
[5]
  growth inhibition: -62.7%
[6]
  growth inhibition: -18.7%

## CC(=O)OC1CC2CC3C(C)CCC3(C2(C)C)C1(C)O (stereo unspecified)
[1]
  growth inhibition: -12.9%
[2]
  growth inhibition: -0.25%
[3]
  growth inhibition: -0.7%
[4]
  growth inhibition: 0.7%
[5]
  growth inhibition: 11.4%
[6]
  growth inhibition: -11.5%

## OC(c1ccccc1)C(CN1CCCCC1)c1ccccc1 (stereo unspecified)
[1]
  growth inhibition: 3.9%
[2]
  growth inhibition: 2.55%
[3]
  growth inhibition: 24.9%
[4]
  growth inhibition: -11.8%
[5]
  growth inhibition: 4.95%
[6]
  growth inhibition: 15.4%

## NC(=O)CC(NC(=O)OCc1ccccc1)C(N)=O (stereo unspecified)
[1]
  growth inhibition: 8.6%
[2]
  growth inhibition: 8.4%
[3]
  growth inhibition: -11.2%
[4]
  growth inhibition: -12.4%
[5]
  growth inhibition: 10.8%
[6]
  growth inhibition: -14.6%

## O=C(N/N=C(\C1=Nc2ccc(Cl)cc2NC1O)C(O)/C=C/c1ccccc1)c1ccncc1 (stereo unspecified)
[1]
  growth inhibition: 17.6%
[2]
  growth inhibition: 3.95%
[3]
  growth inhibition: -8.8%
[4]
  growth inhibition: -20.7%
[5]
  growth inhibition: -4%
[6]
  growth inhibition: 7.7%

## O=c1[nH]nc(Cc2ccc(Cl)cc2)n1O
[1]
  growth inhibition: 3.3%
[2]
  growth inhibition: 5.3%
[3]
  growth inhibition: 0.1%
[4]
  growth inhibition: -26.6%
[5]
  growth inhibition: -13.5%
[6]
  growth inhibition: 1.65%

## C[C@H]1C[C@](C)(CO)Oc2oc3ccccc3c(=O)c21
[1]
  growth inhibition: 4.5%
[2]
  growth inhibition: 10.3%
[3]
  growth inhibition: 17.4%
[4]
  growth inhibition: 4.75%
[5]
  growth inhibition: 7.2%
[6]
  growth inhibition: 13.1%

## COC(=O)C1=NOC(COc2ccc([N+](=O)[O-])cc2)C1 (stereo unspecified)
[1]
  growth inhibition: 9.4%
[2]
  growth inhibition: -2.9%
[3]
  growth inhibition: 20.4%
[4]
  growth inhibition: -8.55%
[5]
  growth inhibition: -1.65%
[6]
  growth inhibition: 19.1%

## COc1cc(NC(=O)Nc2cccc(C(C)=O)c2)c(OC)cc1Cl
[1]
  growth inhibition: -10.5%
[2]
  growth inhibition: 11%
[3]
  growth inhibition: 0.75%
[4]
  growth inhibition: -14.4%
[5]
  growth inhibition: 6.35%
[6]
  growth inhibition: -9.15%

## CC(=O)SC1CC(=O)OC1=O (stereo unspecified)
[1]
  growth inhibition: -3.1%
[2]
  growth inhibition: -15.3%
[3]
  growth inhibition: 7.1%
[4]
  growth inhibition: 7.8%
[5]
  growth inhibition: 0.2%
[6]
  growth inhibition: 7.85%

## OCCOCn1nc(-c2ccccc2)nc1-c1cnccn1
[1]
  growth inhibition: -13.4%
[2]
  growth inhibition: -4.55%
[3]
  growth inhibition: -20.3%
[4]
  growth inhibition: -27.9%
[5]
  growth inhibition: -38.1%
[6]
  growth inhibition: -24.1%

## COc1ccc(C2C3=C(CC(C)(C)CC3=O)Oc3cc4c(cc32)OCO4)cc1 (stereo unspecified)
[1]
  growth inhibition: -2.7%
[2]
  growth inhibition: -0.05%
[3]
  growth inhibition: -25%
[4]
  growth inhibition: -0.45%
[5]
  growth inhibition: 0%
[6]
  growth inhibition: -4.95%

## C(=Nc1ccc(N2CCOCC2)cc1)c1ccc2c(c1)OCO2
[1]
  growth inhibition: -15.4%
[2]
  growth inhibition: -7%
[3]
  growth inhibition: -15.2%
[4]
  growth inhibition: -49.5%
[5]
  growth inhibition: -21.7%
[6]
  growth inhibition: -22%

## CN(C)S(=O)(=O)N(C)C
[1]
  growth inhibition: -1.55%
[2]
  growth inhibition: 6.4%
[3]
  growth inhibition: 15.4%
[4]
  growth inhibition: 6.1%
[5]
  growth inhibition: -8.45%
[6]
  growth inhibition: 26.2%

## CC1CN(C(=O)Cn2cnc([N+](=O)[O-])n2)CC(C)O1 (stereo unspecified)
[1]
  growth inhibition: 7.65%
[2]
  growth inhibition: 14.2%
[3]
  growth inhibition: 2.75%
[4]
  growth inhibition: 65.2%
[5]
  growth inhibition: 29.8%
[6]
  growth inhibition: 12.7%

## O=C(NCCCCl)c1c(O)c2ccccc2[nH]c1=O
[1]
  growth inhibition: 58.8%
[2]
  growth inhibition: 25.5%
[3]
  growth inhibition: 52%
[4]
  growth inhibition: 18.1%
[5]
  growth inhibition: 46.2%
[6]
  growth inhibition: 27.8%

## CC1CCCN(N=Nc2ccc(Br)cc2-c2nc(N)c3cc(Br)ccc3n2)C1 (stereo unspecified)
[1]
  growth inhibition: 99.2% (active)
[2]
  growth inhibition: 99.2% (active)
[3]
  growth inhibition: 99.5% (active)
[4]
  growth inhibition: 98.2% (active)
[5]
  growth inhibition: 99% (active)
[6]
  growth inhibition: 99% (active)

## Cc1cc2c(c3ccccc13)Cc1ccccc1-2
[1]
  growth inhibition: -5.65%
[2]
  growth inhibition: 9.2%
[3]
  growth inhibition: -7%
[4]
  growth inhibition: 7.35%
[5]
  growth inhibition: 15.4%
[6]
  growth inhibition: -13.8%

## COc1c(NC(=O)c2ccc(C(=O)Nc3cccc([N+](=O)[O-])c3OC)cc2)cccc1[N+](=O)[O-]
[1]
  growth inhibition: 22.3%
[2]
  growth inhibition: -6.1%
[3]
  growth inhibition: -9%
[4]
  growth inhibition: -20.6%
[5]
  growth inhibition: -2.2%
[6]
  growth inhibition: -1.3%

## N#Cc1nc(CC(=O)/C=C/c2ccccc2)c(CC(=O)/C=C/c2ccccc2)nc1C#N
[1]
  growth inhibition: 3.7%
[2]
  growth inhibition: 13.7%
[3]
  growth inhibition: 8.05%
[4]
  growth inhibition: 16.3%
[5]
  growth inhibition: 1.3%
[6]
  growth inhibition: 21.3%

## N/N=C(\NN)c1ccccc1
[1]
  growth inhibition: 11.7%
[2]
  growth inhibition: 12.2%
[3]
  growth inhibition: -4.2%
[4]
  growth inhibition: -47.5%
[5]
  growth inhibition: 0.75%
[6]
  growth inhibition: 11.7%

## COc1ccc(C(=O)Nc2ccccc2)cc1
[1]
  growth inhibition: 7.45%
[2]
  growth inhibition: 8.7%
[3]
  growth inhibition: -0.3%
[4]
  growth inhibition: 6.25%
[5]
  growth inhibition: -1.2%
[6]
  growth inhibition: -4.65%

## CSc1nc(N)c(C(N)=O)cc1C#N
[1]
  growth inhibition: 5.45%
[2]
  growth inhibition: 2.6%
[3]
  growth inhibition: -5.4%
[4]
  growth inhibition: -32.8%
[5]
  growth inhibition: -16.6%
[6]
  growth inhibition: 8.55%

## COc1ccc(/C=C2\N=C(c3cc(OC)c(OC)c(OC)c3)OC2=O)cc1OC
[1]
  growth inhibition: 7.1%
[2]
  growth inhibition: 10.9%
[3]
  growth inhibition: 8.5%
[4]
  growth inhibition: 29.9%
[5]
  growth inhibition: -1.85%
[6]
  growth inhibition: 25.1%

## COc1ccc(COC(=O)Nc2ccc([N+](=O)[O-])cc2)cc1
[1]
  growth inhibition: -38.2%
[2]
  growth inhibition: -3.6%
[3]
  growth inhibition: -28.1%
[4]
  growth inhibition: -5.3%
[5]
  growth inhibition: -18.5%
[6]
  growth inhibition: -12.2%

## CC1(C)C2CCC(CN)C1C2 (stereo unspecified)
[1]
  growth inhibition: -11.4%
[2]
  growth inhibition: -44.6%
[3]
  growth inhibition: -1.7%
[4]
  growth inhibition: 13.3%
[5]
  growth inhibition: -20.1%
[6]
  growth inhibition: -15.6%

## CCCCCCCCCOCC(COP(=O)([O-])OCC[N+](C)(C)C)OC (stereo unspecified)
[1]
  growth inhibition: 10.2%
[2]
  growth inhibition: 13.3%
[3]
  growth inhibition: 1.4%
[4]
  growth inhibition: -22.4%
[5]
  growth inhibition: -7.75%
[6]
  growth inhibition: 17.5%

Reference: PubChem BioAssay (NCI)
